Assay outcomes deposited in PubChem by National Center for Advancing Translational Sciences (NCATS).
The list is not random: actives were taken first. Their share in the collection is about 12%.
G9a inh = blocks human histone lysine methyltransferase G9a. Q96KQ7. G9a H3K9 monomethylation, AlphaScreen, 2 h. Potency, µM (titrated, usually from 102 µM), without a hit: top-dose activity, negative = inhibition, usual class: inhibitors. actives 8.8% (n = 350,000); note: potency is the fitted concentration of half-maximal effect; % is set by controls: 0 for no effect and ±100 for the full control effect; nearly all actives have a fitted effect of over 75% in size
Target sequence (Q96KQ7 913-1193 limits assumed): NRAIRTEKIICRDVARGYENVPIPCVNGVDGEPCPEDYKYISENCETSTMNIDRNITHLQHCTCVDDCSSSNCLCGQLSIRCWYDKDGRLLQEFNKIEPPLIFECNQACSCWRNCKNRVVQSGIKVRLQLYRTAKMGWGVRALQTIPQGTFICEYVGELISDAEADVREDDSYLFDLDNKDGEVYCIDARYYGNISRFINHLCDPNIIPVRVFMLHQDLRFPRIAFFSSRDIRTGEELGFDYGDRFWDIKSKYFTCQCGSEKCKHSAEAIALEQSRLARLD
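G9a (20 nM) preincubated 15 min RT with compounds, then 500 nM biotinylated H3K9 peptide and 20 uM SAM added; 2 h RT reaction. Monomethyl-H3K9 product detected by AlphaScreen with anti-H3K9me1 antibody, streptavidin donor and anti-rabbit IgG acceptor beads.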
PI5P4Ka inh = PI5P4K alpha (human) kinase inhibition | actives 1.2% (n = 330,000) | AID 652105 | PI5P4Kalpha enzyme, ADP-Glo luminescence, 60 min; stronger effect = lower value | max response, % | P48426; active = max response of -50% or lower; inconclusive = between -30% and -50%; inactive = -30% or higher; note: value at the top dose of about 77 µM; % is set by controls: 0 for no effect and ±100 for the full control effect
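Reactions run in 0.038 M HEPES pH 7.4, 0.28 mM EGTA, 0.1% CHAPS and 5% DMSO, with PI5P4Kalpha, substrate, compound and 5 microM ATP final, one hour at room temperature. Readout is ADP-Glo luminescence.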
PLK1 PBD block = PLK1 (human) polo-box domain binding inhibition; P53350; Plk1 PBD binding of FITC phosphopeptide, fluorescence polarization; Potency, µM, without a hit: max response, negative = inhibition, usual class: inhibitors; actives 2.8% (n = 360,000); AID 720504; note: potency is the fitted concentration of half-maximal effect; series mostly up to about 57 µM; % is set by controls: 0 for no effect and ±100 for the full control effect; nearly all actives have a fitted effect of over 65% in size
JMJD2A Tudor inh = JMJD2A Tudor domain (human) inhibition | O75164 | AlphaScreen JMJD2A-Tudor / H3K4me3 peptide binding | Potency, µM (series often up to 114 µM), inactives show at the highest dose activity change, negative = inhibition, hits mostly inhibitors | actives 4.4% (n = 390,000) | AID 504339; note: potency is the fitted concentration of half-maximal effect; % is set by controls: 0 for no effect and ±100 for the full control effect; nearly all actives have a fitted effect of over 50% in size
HP1b chromo inh = inhibitors of HP1-beta chromodomain binding to methylated histone tails; P83916; AlphaScreen HP1-beta / biotin-H3K9me3 peptide binding; Potency, µM (series often up to 114 µM), for inactives: at the top dose activity change, negative = inhibition, most hits filed as inhibitors; actives 0.56% (n = 390,000); AID 540317; note: potency is the fitted concentration of half-maximal effect; nearly all actives have a fitted effect of over 70% in size
Target sequence (P83916 whole entry, looked up): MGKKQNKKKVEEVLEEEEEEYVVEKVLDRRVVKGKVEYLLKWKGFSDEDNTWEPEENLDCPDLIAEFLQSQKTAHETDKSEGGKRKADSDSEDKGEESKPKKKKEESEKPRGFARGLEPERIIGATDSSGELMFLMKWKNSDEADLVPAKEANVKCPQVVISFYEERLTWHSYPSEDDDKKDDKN
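AlphaScreen: HP1-beta (50 nM) preformed 30 min with biotin-H3(1-18)K9me3 peptide (50 nM) in PBS pH 7.4, 0.01% Tween-20. Compound added for 30 min at RT, then streptavidin donor/nickel chelate acceptor beads (10 ug/mL) for 30 min.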
BAZ2B inh = BAZ2B (human) inhibition | Q9UIF8 | AlphaScreen BAZ2B-H3K14Ac peptide displacement | Potency, µM (highest dose often 114 µM), for inactives: at the highest dose activity change, negative = inhibition, hits mostly inhibitors | actives 4.4% (n = 360,000) | AID 504333; note: potency is the fitted concentration of half-maximal effect; % is set by controls: 0 for no effect and ±100 for the full control effect; nearly all actives have a fitted effect of over 60% in size
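In this displacement format the biotinylated H3(5-23) peptide acetylated at Lys14 serves as ligand at 50 nM, with BAZ2B at 50 nM in PBS pH 7.4 containing 0.01% Tween-20. Donor and acceptor beads are 10 ug/mL final.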
The depositor's hits bear a star; u = inconclusive; x = no result given; [ ] = another dose, or the depositor's remark. Unless noted, calls come from the whole dose curve; as a rule, active = well fitted curve in the direction sought with a large enough effect; inconclusive = small, poorly fitted or top-dose-only effect, or another doubt; inactive = no such curve, though single readings can be large; an effect the other way counts as inactive or inconclusive.

SMILES	G9a inh	PI5P4Ka inh	PLK1 PBD block	JMJD2A Tudor inh	HP1b chromo inh	BAZ2B inh
CCc1cc2c(cc3c(=O)n(CC(=O)NCCCN4CCCCCC4)nc(CC)n32)s1	50.1µM*	-1.4	1.4%	-1.3%	52.1%	-17.6%
Cn1c[n+](C)cc1/C=N/O	39.8µM*	-16.5	1.9%	50.1µM*	8.1%	89.1µM*
CCn1c2ccccc2c2cc(/C=C(/C#N)C(N)=S)ccc21	x	-8.3	-2.2%	20µM*	u	x
CC(C)(C)C(=O)NNC(=O)c1cc(C(C)(C)C)nn1Cc1ccccc1	-5.6%	3.8	4.8%	1.1%	23.5%	-12.0%
Cc1ccc(N(CCC(=O)N2CCOCC2)S(=O)(=O)c2ccccc2)cc1	0.708µM*	-2.8	2.8%	-1.4%	31.3%	-2.3%
O=C(NP(=O)(N1CCCC1)N1CCCC1)C1=C(N2CCOCC2)/C(=C/c2cccc([N+](=O)[O-])c2)CC1	44.7µM*	3.7	-10.5%	-25.2%	-5.7%	44.7µM*
O=[N+]([O-])CC1(n2nc3ccccc3n2)CCCCC1	1.7%[2.33 µM]	-5.2	3.5%	5.5%	38.8%	-2.2%
COc1cc(C(C(=O)NC2CCCC2)N(Cc2ccco2)C(=O)c2snc(C(N)=O)c2N)cc(OC)c1OC (centres undefined)	-7.0%	8.2	0.0%	-9.4%	10.6%	2.3%
O=C(COc1ccccc1)NNC(=O)COc1ccc([N+](=O)[O-])cc1	u	-0.4	-14.8%	-12.1%	20.5%	-16.8%
Cc1cccc(NC(=O)c2sc(-n3nc(C)c(CCC(C)C)c3C)nc2C)c1C	-2.0%[59 µM]	x	x	12.3%	55.9%	-2.9%
CCCCN1CC(c2nc3ccccc3n2CCCCOc2ccccc2C)CC1=O (centres undefined)	u	x	x	-12.3%	34.2%	-0.6%
CCOC(=O)C1(C)CCN1C(=O)c1ccc(C(F)(F)F)cc1 (centres undefined)	x	2.9	-13.4%	x	x	x
COCc1ccc(C(=O)Nc2ccccc2C(=O)NCc2cccnc2)cc1	18.5%	4.6	-2.4%	-7.7%	5.2%	-15.9%
O=C(Nc1ccc(Cc2ccncc2)cc1)c1cccc([N+](=O)[O-])c1	u	-1.5	-14.7%	-33.8%	4.1%	u
Cc1ccc2nc(NC(=O)CCn3cccc3)sc2c1	2.8%	-3.1	2.8%	-9.5%	30.0%	-6.3%
C/C=C1/C2C=C(C)CC1(N)c1ccc(=O)[nH]c1C2 (centres undefined)	32.2%[59 µM]	x	x	x	x	x
CC1=NN2C(=N)/C(=C\c3cc(C)n(-c4cccc(C)c4)c3C)C(=O)N=C2S1	-8.5%	-15.8	u	-12.6%	27.0%	-2.4%
Cc1ccc2c(CNCc3ccc(C)o3)c(C(=O)O)n(Cc3ccc(F)cc3)c2c1	u	x	x	u	-4.7%	50.1µM*
CN1CCN(c2nc(N3CCN(CCO)CC3)nc3ccccc23)CC1	50.1µM*	3.8	1.6%	0.0%	29.6%	-7.7%
O=C(/C=C/c1ccc(Br)cc1)c1ccc(NC2=NCCCS2)cc1	u	-11.9	-10.9%	u	-15.2%	u
CCOC(=O)c1ccc(NS(=O)C23CC4CC(CC(C4)C2)C3)cc1 (centres undefined)	5.01µM*	x	-9.6%	-28.5%	51.9%	-4.3%
CC(=O)Nc1ccc(S(=O)(=O)N2CCc3cc4c(cc3C2C)OCCCO4)cc1 (centres undefined)	-13.6%	-2.5	-4.5%	-19.5%	21.4%	u
CC(C)CCSc1cc(NCCO)c([N+](=O)[O-])c2nonc12	50.1µM*	0.0	-25.9%	-30.8%	21.7%	-33.4%
O=C(N/N=C/C=C/c1ccccc1)c1ccccn1	32.8%[59 µM]	2.5	-0.8%	-9.0%	50.3%	u
